Records with an inconclusive call do not appear. Calls of active or inactive are those of the source. The calls were made as follows, unless noted: active = hit-call score of the fitted dose curve at least 0.9, where 1 is the maximum; inactive = score below 0.9.
Legend:
[1] = ATG_NFI_CIS: Attagene CIS-FACTORIAL HepG2 Assay for human Nuclear Factor I (NFI) (AID 2282989); conditions: HepG2 cis-regulatory reporter, NFI response element transcription; actives raise or lower the signal
Outline: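 Endogenous TF activity in HepG2 cells transiently transfected with cis-element-driven multiplexed reporter units, read 24 h after dosing. Reporter mRNA quantified by RT-PCR, 6-FAM labelling, HpaI digestion and capillary electrophoresis; bidirectional fit versus DMSO.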

[2] = target: Myc proto-oncogene protein (Homo sapiens) (UniProt P01106); assay: ATG_Myc_CIS: Attagene CIS-FACTORIAL HepG2 Assay for human Myelocytomatosis (Myc) Proto-Oncogene Transcription Factor (AID 2282990); conditions: HepG2, Attagene cis-reporter transcription factor activity; actives raise or lower the signal
Outline: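 Multiplexed cis-reporter transcription in HepG2 cells after 24 h chemical treatment. Reporter mRNA measured by RT-PCR and capillary electrophoresis fluorescence; activity fitted bidirectionally against DMSO control.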

[3] = ATG_NF_kB_CIS: Attagene CIS-FACTORIAL HepG2 Assay for human Nuclear Factor Kappa B (NF-kB) (AID 2282991); conditions: HepG2 Attagene cis-factorial NF-kB reporter mRNA; actives raise or lower the signal
Outline: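 After 24 h compound incubation, transfected HepG2 cells yield total RNA; reporter cDNA is PCR-amplified, end-labelled with 6-FAM, HpaI-digested and analysed on a genetic analyser. Endogenous factor activity, DMSO-referenced bidirectional fit.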

[4] = ATG_NRF2_ARE_CIS: Attagene CIS-FACTORIAL HepG2 Assay for human Nuclear Factor Erythroid 2 Related Factor 2 (NFR2) response to Antioxidant Response Elements (ARE) (AID 2282992); conditions: HepG2 Attagene ARE/NRF2 reporter, transcription factor activity; actives raise or lower the signal
Outline: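 Transient MRTU transfection of HepG2; 24 h compound exposure; TriZol RNA, RT with oligo(dT), PCR, 6-FAM primer extension, HpaI cut, CE. Bidirectional fit vs DMSO.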

[5] = ATG_Oct_MLP_CIS: Attagene CIS-FACTORIAL HepG2 Assay for human Octamer-Binding Transcription Factor (Oct) (AID 2282993); conditions: HepG2 Attagene cis-factorial Oct reporter, mRNA; actives raise or lower the signal
Outline: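 HepG2 cells transiently transfected with cis-element-driven reporter transcription units (endogenous TF activity); 24 h compound exposure. Reporter mRNA quantified by RT-PCR, 6-FAM labelling, HpaI digestion and capillary electrophoresis; bidirectional fit versus DMSO baseline.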

[6] = target: Cellular tumor antigen p53 (Homo sapiens) (UniProt P04637); assay: ATG_p53_CIS: Attagene CIS-FACTORIAL HepG2 Assay for human p53 Transcription Factor (AID 2282994); conditions: HepG2 p53 cis-element reporter, Attagene mRNA; actives raise or lower the signal
Outline: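 HepG2, transient MRTU transfection (cis promoter elements, endogenous TFs); 24 h dosing; RNA isolation, RT-PCR, 6-FAM primer extension, HpaI digest, CE fluorescence; bidirectional fit vs DMSO.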

[7] = target: human Peroxisome Proliferator-activated Receptor alpha (PPARa), PPARA (gene 5465) (UniProt Q07869); assay: ATG_PPARa_TRANS: Attagene TRANS-FACTORIAL HepG2 Assay for human Peroxisome Proliferator-activated Receptor alpha (PPARa) (AID 2283001; active = hit-call score of the fitted dose curve at least 0.9, where 1 is the maximum;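 as to AC50: potency for gain of reporter signal over DMSO so agonist or activator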)
Outline: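 HepG2 cells transiently transfected with multiplexed GAL4-UAS reporter units and chimeric NR-Gal4 constructs were dosed for 24 h. Reporter mRNA was measured by RT-PCR with fluorescent labelling and capillary electrophoresis; gain of signal fitted against DMSO.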

[8] = target: human Peroxisome Proliferator-activated Receptor delta (PPARd), PPARD (gene 5467) (UniProt Q03181); assay: ATG_PPARd_TRANS: Attagene TRANS-FACTORIAL HepG2 Assay for human Peroxisome Proliferator-activated Receptor delta (PPARd) (AID 2283002; active = hit-call score of the fitted dose curve at least 0.9, where 1 is the maximum)
Outline: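 Multiplexed trans-activation format: HepG2 liver cells expressing exogenous NR-Gal4 chimeras and GAL4-UAS reporters were exposed for 24 h. Reporter mRNA was detected by RT-PCR with capillary electrophoresis fluorescence; activity fitted as gain of signal relative to DMSO.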

[9] = BSK_3C_TissueFactor: BioMAP Diversity Plus: 3C Assay for Tissue Factor Biomarker Activity (AID 2282997); conditions: BioMAP 3C HUVEC, tissue factor biomarker readout; actives raise or lower the signal
Outline: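 Primary human umbilical vein endothelial cells in the 3C system were exposed to test chemical for 24 h, then Tissue Factor measured by ELISA. Activity was fitted bidirectionally against DMSO as negative control and baseline.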

[10] = BSK_3C_uPAR: BioMAP Diversity Plus: 3C Assay for Urokinase-type plasminogen activator receptor (uPAR) Biomarker Activity (AID 2282998); conditions: BioMAP 3C HUVEC, uPAR biomarker ELISA; actives raise or lower the signal
Outline: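 Primary human umbilical vein endothelial cells, 3C system; surface uPAR measured by ELISA 24 h after dosing. Cytotoxicity via SRB total protein in parallel cultures; bidirectional fit against DMSO.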

[11] = BSK_3C_VCAM1: BioMAP Diversity Plus: 3C Assay for Vascular cell adhesion molecule 1 (VCAM1) Biomarker Activity (AID 2282999); conditions: BioMAP 3C HUVEC, VCAM1 ELISA, cytokine-stimulated; actives raise or lower the signal
Outline: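 Human umbilical vein endothelial cells were dosed with compound for 24 h, after which cell-surface VCAM-1 was quantified by ELISA. Bidirectional curve fitting used DMSO as negative control and activity baseline.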

[12] = BSK_4H_Eotaxin3: BioMAP Diversity Plus: 4H Assay for Eotaxin 3 Biomarker Activity (AID 2283000); conditions: primary human endothelial cells (HUVEC); actives raise or lower the signal
Outline: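 HUVEC, 24 h post-dose, ELISA for Eotaxin-3/CCL26. Gain or loss of signal fitted bidirectionally vs DMSO baseline.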

[13] = read-out: Intercellular Adhesion Molecule 1 (ICAM1), ICAM1 (gene 3383); assay: BSK_3C_ICAM1: BioMAP Diversity Plus: 3C Assay for Intercellular Adhesion Molecule 1 (ICAM1) Biomarker Activity (AID 2283003); conditions: primary human endothelial cells (HUVEC); actives raise or lower the signal
Outline: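 Primary human umbilical vein endothelial cells in the BioMAP 3C system were exposed to chemicals for 24 h, then ICAM-1 was quantified by ELISA. Activity was fitted bidirectionally against the DMSO negative control baseline.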

[14] = target: Peroxisome proliferator-activated receptor gamma (Homo sapiens) (UniProt P37231); assay: ATG_PPARg_TRANS: Attagene TRANS-FACTORIAL HepG2 Assay for human Peroxisome Proliferator-activated Receptor-gamma (PPARg) (AID 2283007; active = hit-call score of the fitted dose curve at least 0.9, where 1 is the maximum)
Outline: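 Liver-derived HepG2 cells expressing an exogenous NR-Gal4 chimera alongside GAL4-UAS reporter genes; 24 h exposure. Fluorescence of reporter RT-PCR products, separated by capillary electrophoresis, gives mRNA induction relative to DMSO.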

[15] = target: Nuclear receptor subfamily 1 group I member 2 (Homo sapiens) (UniProt O75469); assay: ATG_PXR_TRANS: Attagene TRANS-FACTORIAL HepG2 Assay for human Pregnane X Receptor (PXR) (AID 2283008; active = hit-call score of the fitted dose curve at least 0.9, where 1 is the maximum)
Outline: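 Read-out is fluorescence of labelled reporter cDNA fragments separated by capillary electrophoresis after RT-PCR and HpaI digestion. Source: HepG2 cells carrying PXR-GAL4/UAS reporter constructs, treated 24 h; activity fitted upward relative to DMSO.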

[16] = target: human Retinoic Acid Receptor beta (RARb), RARB (gene 5915) (UniProt P10826); assay: ATG_RARb_TRANS: Attagene TRANS-FACTORIAL HepG2 Assay for human Retinoic Acid Receptor beta (AID 2283004; active = hit-call score of the fitted dose curve at least 0.9, where 1 is the maximum)
Outline: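 HepG2 cells transiently transfected with multiplexed GAL4-UAS reporter units expressing chimeric NR–Gal4 fusions; 24 h compound exposure. Reporter mRNA quantified by RT-PCR, 6-FAM labelling, HpaI digestion and capillary electrophoresis; gain-of-signal fitted against DMSO baseline.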

[17] = target: Retinoic acid receptor alpha (Homo sapiens) (UniProt P10276); assay: ATG_RARa_TRANS: Attagene TRANS-FACTORIAL HepG2 Assay for human Retinoic Acid Receptor alpha (RARa) (AID 2283005; active = hit-call score of the fitted dose curve at least 0.9, where 1 is the maximum)
Outline: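 HepG2 cells transiently transfected with multiple reporter units expressing chimeric RARα-GAL4 fusion, with GAL4-UAS-driven reporters. After 24 h compound exposure, reporter mRNA induction quantified by RT-PCR and capillary electrophoresis with fluorescent labeling; gain-of-signal fitted relative to DMSO control.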

[18] = target: human Retinoic Acid Receptor gamma (RARg), RARG (gene 5916) (UniProt P13631); assay: ATG_RARg_TRANS: Attagene TRANS-FACTORIAL HepG2 Assay for human Retinoic Acid Receptor gamma (RARg) (AID 2283009; active = hit-call score of the fitted dose curve at least 0.9, where 1 is the maximum)
Outline: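 HepG2 cells transiently transfected with multiplexed reporter units expressing chimeric RARg-GAL4 and GAL4-UAS-driven reporters; 24 h compound exposure. Reporter mRNA quantified by RT-PCR with fluorescent labelling and capillary electrophoresis; gain-of-signal fitted relative to DMSO baseline.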

[19] = target: human RAR-related Orphan Receptor beta (RORb), RORB (gene 6096) (UniProt Q92753); assay: ATG_RORb_TRANS: Attagene TRANS-FACTORIAL HepG2 Assay for human RAR-related Orphan Receptor beta (RORb) (AID 2283010; active = hit-call score of the fitted dose curve at least 0.9, where 1 is the maximum)
Outline: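 HepG2 cells were transiently transfected with multiplexed GAL4-UAS reporter units expressing chimeric nuclear receptor–GAL4 proteins, then dosed for 24 h. Reporter mRNA was quantified by RT-PCR with fluorescent labelling and capillary electrophoresis; gain of signal was fitted relative to DMSO.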

Measured: AC50

Sequence of Peroxisome proliferator-activated receptor gamma (Homo sapiens) (P37231 whole entry, looked up, the tested form may be a part): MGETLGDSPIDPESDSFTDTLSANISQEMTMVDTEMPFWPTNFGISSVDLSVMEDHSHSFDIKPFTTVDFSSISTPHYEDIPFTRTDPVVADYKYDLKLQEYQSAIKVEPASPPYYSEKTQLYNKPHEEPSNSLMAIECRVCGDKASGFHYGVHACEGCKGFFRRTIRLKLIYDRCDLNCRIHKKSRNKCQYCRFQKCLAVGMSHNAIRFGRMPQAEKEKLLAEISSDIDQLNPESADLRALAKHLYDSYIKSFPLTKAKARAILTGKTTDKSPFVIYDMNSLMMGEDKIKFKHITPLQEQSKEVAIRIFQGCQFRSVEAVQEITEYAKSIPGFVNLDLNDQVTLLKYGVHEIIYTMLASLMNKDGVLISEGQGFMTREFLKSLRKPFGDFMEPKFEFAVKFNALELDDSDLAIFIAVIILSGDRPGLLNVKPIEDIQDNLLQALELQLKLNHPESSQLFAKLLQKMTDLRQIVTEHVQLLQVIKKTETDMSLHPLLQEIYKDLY
Sequence of Cellular tumor antigen p53 (Homo sapiens) (P04637 whole entry, looked up): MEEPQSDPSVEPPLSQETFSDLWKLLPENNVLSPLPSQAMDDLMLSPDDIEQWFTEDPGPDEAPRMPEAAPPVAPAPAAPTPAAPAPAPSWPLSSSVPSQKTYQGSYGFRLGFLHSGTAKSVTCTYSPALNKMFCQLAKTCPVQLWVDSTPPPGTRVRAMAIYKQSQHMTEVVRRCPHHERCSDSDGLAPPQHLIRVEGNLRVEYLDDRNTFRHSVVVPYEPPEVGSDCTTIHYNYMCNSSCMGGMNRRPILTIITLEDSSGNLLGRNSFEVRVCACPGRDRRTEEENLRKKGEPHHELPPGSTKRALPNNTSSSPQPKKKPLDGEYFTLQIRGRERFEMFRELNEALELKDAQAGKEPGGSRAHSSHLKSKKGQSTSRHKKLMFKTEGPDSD
Sequence of Retinoic acid receptor alpha (Homo sapiens) (P10276 whole entry, looked up, the tested form may be a part): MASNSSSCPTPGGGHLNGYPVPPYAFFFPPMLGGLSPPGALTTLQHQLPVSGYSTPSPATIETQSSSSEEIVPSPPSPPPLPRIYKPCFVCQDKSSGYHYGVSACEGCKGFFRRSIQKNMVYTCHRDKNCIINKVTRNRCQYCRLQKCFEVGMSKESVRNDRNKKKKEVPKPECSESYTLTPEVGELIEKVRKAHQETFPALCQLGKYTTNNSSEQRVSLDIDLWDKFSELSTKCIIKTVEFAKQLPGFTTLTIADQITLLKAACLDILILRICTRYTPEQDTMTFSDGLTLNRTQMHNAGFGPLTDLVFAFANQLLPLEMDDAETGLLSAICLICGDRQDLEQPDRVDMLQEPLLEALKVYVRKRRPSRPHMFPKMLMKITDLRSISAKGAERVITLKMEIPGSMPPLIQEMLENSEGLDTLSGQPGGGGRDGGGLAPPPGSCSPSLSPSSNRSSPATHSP
Sequence of human Peroxisome Proliferator-activated Receptor alpha (PPARa), PPARA (gene 5465) (Q07869 whole entry, looked up, the tested form may be a part): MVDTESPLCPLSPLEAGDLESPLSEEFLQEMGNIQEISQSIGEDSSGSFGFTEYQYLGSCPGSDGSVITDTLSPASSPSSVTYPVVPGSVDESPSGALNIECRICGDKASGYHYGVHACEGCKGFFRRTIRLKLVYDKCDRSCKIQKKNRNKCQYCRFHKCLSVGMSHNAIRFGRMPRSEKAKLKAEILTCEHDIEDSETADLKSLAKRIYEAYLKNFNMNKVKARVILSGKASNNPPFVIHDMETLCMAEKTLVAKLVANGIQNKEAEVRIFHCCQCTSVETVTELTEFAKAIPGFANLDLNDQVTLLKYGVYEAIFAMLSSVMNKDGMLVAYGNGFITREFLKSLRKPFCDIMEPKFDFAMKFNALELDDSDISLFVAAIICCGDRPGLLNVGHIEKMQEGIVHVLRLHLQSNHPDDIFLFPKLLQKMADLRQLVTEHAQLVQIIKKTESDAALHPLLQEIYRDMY
Sequence of human Retinoic Acid Receptor beta (RARb), RARB (gene 5915) (P10826 whole entry, looked up, the tested form may be a part): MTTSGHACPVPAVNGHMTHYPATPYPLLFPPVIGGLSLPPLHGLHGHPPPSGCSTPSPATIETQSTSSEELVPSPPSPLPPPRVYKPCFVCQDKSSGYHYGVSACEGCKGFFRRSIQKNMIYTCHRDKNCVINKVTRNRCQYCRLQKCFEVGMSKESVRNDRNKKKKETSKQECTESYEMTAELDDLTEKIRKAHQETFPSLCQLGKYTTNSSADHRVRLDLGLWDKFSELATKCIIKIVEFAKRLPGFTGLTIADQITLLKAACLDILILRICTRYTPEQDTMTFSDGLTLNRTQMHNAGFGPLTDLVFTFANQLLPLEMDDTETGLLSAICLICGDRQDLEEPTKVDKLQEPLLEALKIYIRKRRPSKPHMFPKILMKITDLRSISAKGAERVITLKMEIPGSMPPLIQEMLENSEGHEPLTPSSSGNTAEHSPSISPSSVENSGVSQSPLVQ
Sequence of Myc proto-oncogene protein (Homo sapiens) (P01106 whole entry, looked up): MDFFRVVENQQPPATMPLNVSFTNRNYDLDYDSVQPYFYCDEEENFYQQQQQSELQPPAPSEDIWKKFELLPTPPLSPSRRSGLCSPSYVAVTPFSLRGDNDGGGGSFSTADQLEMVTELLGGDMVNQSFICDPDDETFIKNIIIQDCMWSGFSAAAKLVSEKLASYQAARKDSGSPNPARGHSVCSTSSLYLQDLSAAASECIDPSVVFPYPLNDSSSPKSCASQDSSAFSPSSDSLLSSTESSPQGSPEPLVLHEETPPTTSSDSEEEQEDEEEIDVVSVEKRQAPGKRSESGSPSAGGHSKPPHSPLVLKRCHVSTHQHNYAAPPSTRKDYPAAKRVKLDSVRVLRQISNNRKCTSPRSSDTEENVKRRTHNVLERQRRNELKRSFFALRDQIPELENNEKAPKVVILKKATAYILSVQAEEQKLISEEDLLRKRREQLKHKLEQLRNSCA
Sequence of Nuclear receptor subfamily 1 group I member 2 (Homo sapiens) (O75469 whole entry, looked up, the tested form may be a part): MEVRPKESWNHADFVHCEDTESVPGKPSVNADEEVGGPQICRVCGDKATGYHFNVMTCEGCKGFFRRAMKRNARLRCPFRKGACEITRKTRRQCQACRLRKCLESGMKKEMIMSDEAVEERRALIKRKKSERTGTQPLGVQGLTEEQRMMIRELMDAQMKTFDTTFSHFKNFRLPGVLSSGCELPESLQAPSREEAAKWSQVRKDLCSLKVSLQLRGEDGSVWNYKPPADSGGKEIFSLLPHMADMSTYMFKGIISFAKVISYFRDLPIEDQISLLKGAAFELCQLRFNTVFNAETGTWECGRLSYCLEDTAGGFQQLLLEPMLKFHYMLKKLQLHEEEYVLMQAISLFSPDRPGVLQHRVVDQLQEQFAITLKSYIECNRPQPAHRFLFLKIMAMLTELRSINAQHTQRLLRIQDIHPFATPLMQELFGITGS
Sequence of human Peroxisome Proliferator-activated Receptor delta (PPARd), PPARD (gene 5467) (Q03181 whole entry, looked up, the tested form may be a part): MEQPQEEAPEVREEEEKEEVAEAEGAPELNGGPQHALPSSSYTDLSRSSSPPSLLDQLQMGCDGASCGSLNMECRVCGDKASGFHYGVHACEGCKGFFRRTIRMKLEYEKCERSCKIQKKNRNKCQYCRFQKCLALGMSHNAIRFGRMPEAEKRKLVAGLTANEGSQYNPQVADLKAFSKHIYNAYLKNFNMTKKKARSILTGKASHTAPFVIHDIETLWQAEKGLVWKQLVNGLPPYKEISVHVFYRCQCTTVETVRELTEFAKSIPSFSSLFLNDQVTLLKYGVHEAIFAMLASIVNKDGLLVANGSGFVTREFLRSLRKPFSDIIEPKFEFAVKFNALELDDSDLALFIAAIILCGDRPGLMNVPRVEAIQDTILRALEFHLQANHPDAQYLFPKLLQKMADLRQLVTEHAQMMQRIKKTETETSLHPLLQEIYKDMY
Sequence of human Retinoic Acid Receptor gamma (RARg), RARG (gene 5916) (P13631 whole entry, looked up, the tested form may be a part): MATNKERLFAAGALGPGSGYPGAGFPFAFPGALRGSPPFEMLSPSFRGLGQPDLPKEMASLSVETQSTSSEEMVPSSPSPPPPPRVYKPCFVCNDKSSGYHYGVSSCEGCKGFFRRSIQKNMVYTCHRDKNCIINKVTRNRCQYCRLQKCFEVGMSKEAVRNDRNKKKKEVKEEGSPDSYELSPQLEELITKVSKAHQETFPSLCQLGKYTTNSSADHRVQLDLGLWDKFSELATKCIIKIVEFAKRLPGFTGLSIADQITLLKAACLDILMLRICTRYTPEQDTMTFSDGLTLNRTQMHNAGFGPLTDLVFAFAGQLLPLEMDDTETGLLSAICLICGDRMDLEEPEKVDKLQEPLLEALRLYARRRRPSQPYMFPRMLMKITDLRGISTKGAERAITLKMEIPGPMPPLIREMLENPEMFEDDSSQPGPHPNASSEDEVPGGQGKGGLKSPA
Sequence of human RAR-related Orphan Receptor beta (RORb), RORB (gene 6096) (Q92753 whole entry, looked up, the tested form may be a part): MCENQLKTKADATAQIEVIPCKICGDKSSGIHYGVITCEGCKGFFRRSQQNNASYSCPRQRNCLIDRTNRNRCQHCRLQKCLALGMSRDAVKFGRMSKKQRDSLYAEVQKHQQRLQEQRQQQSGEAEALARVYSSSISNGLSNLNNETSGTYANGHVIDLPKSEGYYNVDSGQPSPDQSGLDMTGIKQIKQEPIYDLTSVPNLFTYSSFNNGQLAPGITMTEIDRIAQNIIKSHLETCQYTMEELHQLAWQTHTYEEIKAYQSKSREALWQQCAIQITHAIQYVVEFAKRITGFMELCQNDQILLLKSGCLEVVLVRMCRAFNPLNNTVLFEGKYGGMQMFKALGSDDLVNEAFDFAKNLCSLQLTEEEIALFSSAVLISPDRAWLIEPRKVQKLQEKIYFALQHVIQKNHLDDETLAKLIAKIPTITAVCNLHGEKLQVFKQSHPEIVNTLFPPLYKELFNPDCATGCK

CCC(C)S (centres undefined)
inactive: [1] | [2] | [3] | [4] | [5] | [6] | [7] | [8]

c1ccc2cc(Nc3ccc(Nc4ccc5ccccc5c4)cc3)ccc2c1
active: [9] 13.9 µM
not listed: [16] | [17] | [18] | [19]
inactive: all other assays above

C=C(C)C(=O)OCC(CC)(COC(=O)C(=C)C)COC(=O)C(=C)C
active: [4] 51.4 µM | [14] 98.5 µM
not listed: [7] | [8] | [16] | [17] | [18] | [19]
inactive: all other assays above

CCC1(c2ccccc2)C(=O)NCNC1=O
inactive: [1] | [2] | [3] | [4] | [5] | [6]

c1ccc(Oc2ccccc2)cc1
active: [9] 30.7 µM | [10] 30.6 µM | [11] 30.7 µM | [12] 31.5 µM | [13] 32.2 µM
not listed: [14] | [15] | [17] | [18] | [19]
inactive: all other assays above

CC(=O)C(C)O (centres undefined)
inactive: [1] | [2] | [3] | [4] | [5] | [6] | [7]

NCCNc1cccc2ccccc12
active: [1] 178 µM | [2] 168 µM | [5] 176 µM | [6] 50.9 µM | [7] 150 µM | [14] 125 µM
not listed: [9] | [10] | [11] | [12] | [13]
inactive: all other assays above

CC(=O)c1c(C)c([N+](=O)[O-])c(C(C)(C)C)c([N+](=O)[O-])c1C
active: [15] 1.84 µM
not listed: [7] | [19]
inactive: all other assays above

CC(=O)C1(C)CC2=C(CCCC2(C)C)CC1C (centres undefined)
inactive: [2]
active: [1] 187 µM | [3] 121 µM | [4] 93.6 µM | [5] 61.1 µM | [6] 144 µM | [9] 7.62 µM | [10] 8.27 µM | [11] 11 µM | [12] 9.74 µM | [13] 12.8 µM | [14] 100 µM | [15] 9.83 µM

NC(=S)NNC(N)=S
not listed: [9] | [10] | [11] | [12] | [13] | [18] | [19]
inactive: all other assays above

— PubChem BioAssay (EPA / NIEHS)
